# Bioassay records from PubChem.
# NPC1 promoter act = qHTS Assay for NPC1 Promoter Activators. Huh7 NPC1 promoter luciferase reporter, 24 h. 2.4% of 320,000 active. Potency, µM (series often up to 9.22 µM), without a hit: at the top dose activation, hits mostly activators; further: % of control where 0% means no effect; nearly all actives have a fitted effect of over 60% in size
#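 Readout is luciferase luminescence, reflecting NPC1 promoter activation in stably transfected Huh7 cells after 24 h compound exposure at 37 °C in reduced-serum medium with 10% FBS.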
# SMN2 splice up = qHTS Assay for Enhancers of SMN2 Splice Variant Expression | Potency, µM (doses to about 46.1 µM), without a hit: top-dose activity change, positive = activation, most hits filed as activators | HEK293 SMN2-luciferase splicing reporter, luminescence, 30-36 h | 2.8% of 210,000 active; further: % of control where 0% means no effect; nearly all actives have a fitted effect of over 55% in size
#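 HEK293 cells carry an SMN2 minigene-luciferase reporter in which exon 7 inclusion puts luciferase in frame. Cells were seeded at 2000 cells/well, attached for 10-12 hours, then exposed to compounds for 30-36 hours at 37C before ONE-Glo luminescence.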
# ELG1 genotoxic = qHTS screen for small molecules that induce genotoxicity in human embryonic kidney (HEK293T) cells expressing luciferase-tagged ELG1. HEK293T ELG1-luciferase reporter, luminescence, 16 h. 1.3% of 330,000 active. Potency, µM (titrated, usually from 46 µM), without a hit: at the highest dose activity change, positive = activation, usual class: activators; further: % of control where 0% means no effect; nearly all actives have a fitted effect of over 60% in size
#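 Cells (2,000/well) expressing the ELG1-luciferase fusion are dosed by pin tool and kept 16 hr at 37 °C, 5% CO2. Signal comes from ONE-Glo luciferase reagent after 30 min at room temperature.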
# FLuc counter = qHTS profiling assay for firefly luciferase inhibitor/activator using purifed enzyme and Km concentrations of substrates (counterscreen for miR-21 project). Luciferin 4-monooxygenase (Photinus pyralis), P08659. purified FLuc, Km substrates, luminescence inhibition. Potency, µM (doses to about 57.5 µM), for the others: at the highest dose activity change, negative = inhibition, hits mostly inhibitors. 6.9% of 360,000 active. AID 588342, 2011;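 further: plate controls were vehicle for no effect and reference inhibitor for full effect; nearly all actives have a fitted effect of over 55% in size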
# Target sequence (P08659 whole entry, looked up): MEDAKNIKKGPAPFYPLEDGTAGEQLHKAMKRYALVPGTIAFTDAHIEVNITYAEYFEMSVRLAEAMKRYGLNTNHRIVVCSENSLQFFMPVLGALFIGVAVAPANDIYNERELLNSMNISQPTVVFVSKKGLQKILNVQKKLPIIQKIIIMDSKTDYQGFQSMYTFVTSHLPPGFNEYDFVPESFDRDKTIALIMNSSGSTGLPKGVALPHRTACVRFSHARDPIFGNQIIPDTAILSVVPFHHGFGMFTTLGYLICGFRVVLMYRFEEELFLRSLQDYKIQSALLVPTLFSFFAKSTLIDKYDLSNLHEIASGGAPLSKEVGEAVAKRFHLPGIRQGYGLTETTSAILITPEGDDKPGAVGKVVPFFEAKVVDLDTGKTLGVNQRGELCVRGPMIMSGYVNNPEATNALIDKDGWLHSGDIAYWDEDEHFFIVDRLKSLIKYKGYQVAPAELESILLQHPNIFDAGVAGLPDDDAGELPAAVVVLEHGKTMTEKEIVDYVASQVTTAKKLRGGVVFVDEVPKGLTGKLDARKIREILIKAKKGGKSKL
#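 Purified P. pyralis luciferase, 10 nM final, with Km-level 10 uM D-luciferin and 10 uM ATP in 50 mM Tris acetate pH 7.5, 10 mM Mg acetate, 0.01% Tween-20, 0.05% BSA; 6-point qHTS titration about 60 µM downward; luminescence read.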
# Rab9 prom act = qHTS Assay for Rab9 Promoter Activators | Huh7 Rab9 promoter-luciferase reporter, luminescence, 24 h | Potency, µM (titrated, usually from 9.22 µM), inactives show at the top dose activation, negative = inhibition, most hits filed as activators | 2.8% of 320,000 active; further: % of control where 0% means no effect; nearly all actives have a fitted effect of over 60% in size
#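 Promoter activation is measured as luciferase luminescence in Huh7 cells stably transfected with a Rab9 promoter–luciferase construct, following 24 h compound exposure at 37 °C and 10 min reagent incubation at ambient temperature.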
# Luc counter = Counterscreen for Luciferase (Kinase-Glo TM) Inhibition; Kinase-Glo luciferase, ATP luminescence, 8 min; Potency, µM (highest dose often 38.3 µM), without a hit: top-dose activity change, negative = inhibition, usual class: inhibitors; 0.28% of 200,000 active; further: on the % scale 0 is the no-effect control and ±100 the full control effect; nearly all actives have a fitted effect of over 60% in size
#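 Light output from Kinase-Glo luciferase with luciferin and 10 uM ATP in 50 mM imidazole pH 7.2, KCl, MgCl2, Tween 20, BSA; compound pin-delivered, 8-min ambient incubation, then luminescence read.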
# An asterisk follows results filed as active; u = inconclusive; x = no result given; [ ] = dose if it differs, or a comment. Sampled rows, rich in hits. Any-hit rate of the full collection: about 7.5%. The call rests on the fitted dose curve; in most records, active means well fitted curve in the direction sought with a large enough effect; inconclusive means small, poorly fitted or top-dose-only effect, or another doubt; inactive means no such curve, though single readings can be large; an effect the other way counts as inactive or inconclusive. Potency means the concentration at half of the fitted maximal effect.
SMILES,NPC1 promoter act,SMN2 splice up,ELG1 genotoxic,FLuc counter,Rab9 prom act,Luc counter
CCc1nnc(NC(=O)c2ccc(Br)o2)s1,18%,x,13%,u,u,x
COc1ccc(N(CC(=O)NCc2ccccc2C)S(=O)(=O)c2ccccc2[N+](=O)[O-])c(OC)c1,-2%,x,-5%,-2%,-5%,-4%
O=C1OCCC1Sc1nc2ccccc2s1 (configuration not stated),-4%,8%,1%,0%,-4%,2%
O=C(Nc1ccc2c(c1)OCO2)C1CC(=O)N(c2ccc(F)cc2)C1 (configuration not stated),0%,x,5%,-10%,2%,x
COc1cccc(NC(=S)Nc2cc(C)cc(C)n2)c1,4%,x,14%,2.1µM*,5%,x
COc1ccc(C(=O)Nc2nc3c(s2)CCCC3)cc1Cl,x,x,x,2.4µM*,x,x
O=C(c1ccccc1)C1CCN(C(=O)C2CCC(=O)N(Cc3ccccc3F)C2)CC1 (configuration not stated),1%,x,-8%,-2%,6%,x
O=C(/C=C/c1cccc(Cl)c1)Nc1ccncc1,1%,-1%,3%,17µM*,24%,-4%
COc1cc2c(cc1OC)C(COc1ccc3c(C)cc(=O)oc3c1)N(C(=O)c1ccccc1C)CC2 (configuration not stated),x,3%,x,-1%,x,x
Cc1cccnc1NC(=O)Cn1nc(-c2ccccc2)oc1=S,3.2µM*,3.2µM*,u,-7%,1.3µM*,1%
CC(=O)Nc1sc2c(c1C(c1ccccc1Cl)N1CCN(CCO)CC1)CCCC2 (configuration not stated),-3%,22%,-7%,4%,-3%,-2%
O=C(NC1CC1)c1cc2c(s1)-c1ccccc1OC2,27%,-46%,u,12µM*,11%,-2%
Cc1cc(C(=O)O)cc(S(=O)(=O)Nc2ccccc2C(=O)NC2CC2)c1C,-2%,x,0%,7%,1%,x
c1ccc(Cc2nnc(-c3ccccc3)o2)cc1,u,u,3.3µM*,24µM*,u,-6%
N#C/C(=N\Nc1ccccc1F)C(=N)N1CCCCC1,3.2µM*,11µM*,21µM*,12µM*,1.6µM*,0%
COc1ccc(-c2cc(C(=O)Nc3ccccc3F)on2)cc1,1%,u,u,-17%,3.2µM*,-29%
Cc1cccc(NC(=O)c2cccs2)n1,u,21%,-44%,u,u,-11%
O=C(O)c1ccc([N+]2=Cn3c(nc4ccccc43)C2)cc1,x,2%[9.22 µM],x,x,x,-1%[7.66 µM]
C=Cc1ccc(Cn2c(C(=O)O)c(CNCCc3ccccc3)c3ccc(C)cc32)cc1,x,x,x,-14%,x,x
COc1ccc(-c2nc(CS(=O)(=O)CC(=O)NCc3ccccc3OC)c(C)o2)cc1,1%,x,1%,-10%,-3%,x
Clc1ccc(CSc2ccc(-c3cccs3)nn2)cc1,x,x,x,0%,x,x
CCC(=O)Nc1cccc(-c2csc(-c3ccccc3)n2)c1,20%,u,8%,15µM*,22%,0%
CC(NCCN(C)C)C(=O)C12CC3CC(CC(C3)C1)C2 (configuration not stated),-5%,x,-3%,0%,1%,x
C=CCn1c(=S)[nH]c2scc(-c3cccs3)c2c1=O,-3%,-79%,-21%,13µM*,1%,3%
O=C(OC1CCCCC1)c1cc2ccccc2oc1=O,u,x,u,7.6µM*,u,x
CCCCNC(=O)Nc1nc2ccccc2s1,2.5µM*,11µM*,u,11µM*,1.4µM*,-2%
